Source: PubChem BioAssay AID2061320 (National Center for Advancing Translational Sciences (NCATS), 2025)
Results filed as inconclusive are left out. The source made the active and inactive calls. Calls follow the shape of the dose curve; as a rule, active = well fitted inhibition curve with a large enough effect; inconclusive = small, poorly fitted or top-dose-only effect; inactive = flat fitted curve, though single readings scatter.

assay: Identification of antibody-drug conjugate (ADC) payloads which are substrates of ATP-binding cassette drug efflux transporters: ABCG2-H460-MX20 cell line; settings: H460-MX20 (ABCG2) viability, CellTiter-Glo, 48 h; series mostly up to 28.7 µM
Description: Antibody-drug conjugates (ADCs) feature an antibody recognizing a specific protein joined to a potent toxic payload. Numerous antibody-drug conjugates have received FDA approval; however, clinical resistance arises. Resistance mechanisms include decreased expression or mutation of the antibody target, impaired payload release, or increased expression of ATP-binding cassette (ABC) efflux transporters associated with multidrug resistance. We therefore sought to characterize the interaction of ABC multidrug transporters with ADC payloads. We performed a high-throughput screen with 27 common ADC payloads using cells lines expressing ABC transporters P-glycoprotein (P-gp, encoded by ABCB1) or ABCG2 (encoded by ABCG2). Confirmatory assays were also performed using cells transfected to express P-gp, ABCG2, or MRP1 (encoded by ABCC1). Several commonly used ADC payloads were substrates of P-gp, including calicheamicin gamma1, monomethyl auristatin E, DM1, and DM4. All the pyrrolobenzodiazepines tested - SJG136, SGD-1882, SG2057, and SG3199 - were substrates of P-gp, ABCG2, and MRP1. […] These findings highlight the risk of transporter-mediated resistance with certain ADC payloads and underscore the importance of selecting payloads that evade ABC transporter recognition in future ADC development.
HEK-293 cells were transfected with empty vector (pcDNA) or vector containing the human ABCB1 (MDR-19), ABCG2 (R-5), or ABCC1 gene (MRP1) and were maintained in EMEM with 2 mg/mL G418 added to maintain transporter expression. The HeLa derivative KB-3-1 and the P-gp overexpressing KB-8-5-11 subline were maintained in DMEM; KB-8-5-11 additionally received 100 ng/mL colchicine. H460 parental cells were obtained from the Division of Cancer Treatment and Diagnosis Tumor Repository, National Cancer Institute at Frederick, MD and were cultured in RPMI. The ABCG2 expressing subline H460 MX20 was generated by selecting H460 cells in 20 nM mitoxantrone. Media in all cases was supplemented with 10% FBS and 1% penicillin-streptomycin. We explored 27 common ADC payloads, in two orthogonal, paired cell line sets-a drug selected and transfected set for each transporter--to identify substrates of the ABC transporters P-gp and ABCG2. Compounds were sourced from Levena Biopharma (San Diego, CA), Selleck Chem (Houston, TX), ChemieTek (Indianapolis, IN), or Microsource Discovery Systems (Gaylordsville, CT). Screening was performed as previously described. Briefly, cells were plated at a density of 500 cells/well in 1536 well plates with compounds added using a 1536-head pin tool (Kalypsys, San Diego CA). Cells were incubated with cytotoxic drugs and processed with CellTiter Glo reagent (Promega, Madison, WI) to determine viability after 48 hours. P-gp substrates were identified by comparing compound activity between paired sets of low-expressing (sensitive) and over-expressing (resistant) cell lines.

Row | Structure (SMILES) | Potency
1 | CC[C@H](C)[C@@H]([C@H](N)CC(=O)N1CCC[C@H]1[C@H](OC)[C@@H](C)C(=O)N[C@@H](Cc1ccccc1)c1nccs1)N(C)C(=O)[C@@H](NC(=O)[C@@H](NC)C(C)C)C(C)C | inactive
2 | COC(=O)c1cc2c3c(cc(O)c2[nH]1)N(C(=O)c1cc2cc(OC)c(OC)c(OC)c2[nH]1)CC3CCl (stereo not drawn) | 0.7 nM (active)
3 | CC(C)(C)OC(=O)Nc1ccc2[nH]c(C(=O)N3C[C@@H](CCl)c4c3cc(O)c3ccccc43)cc2c1 | 10.6 nM (active)
4 | CN(C)CCOc1ccc2[nH]c(C(=O)N3C[C@@H](CCl)c4c3cc(O)c3ccccc43)cc2c1 | 0.8 nM (active)
5 | CCN(C(C)=O)[C@H]1CO[C@@H](O[C@H]2[C@H](O[C@H]3C#C/C=C\C#C[C@]4(O)CC(=O)C(NC(=O)OC)=C3/C4=C\CSSSC)O[C@H](C)[C@@H](NO[C@H]3C[C@H](O)[C@H](SC(=O)c4c(C)c(I)c(O[C@@H]5O[C@@H](C)[C@H](O)[C@@H](OC)[C@H]5O)c(OC)c4OC)[C@@H](C)O3)[C@@H]2O)C[C@@H]1OC | 15 nM (active)
6 | COc1cccc2c1C(=O)c1c(O)c3c(c(O)c1C2=O)C[C@@](O)(C(=O)CO)C[C@@H]3O[C@H]1C[C@H]2[C@H](O[C@@H]3[C@@H](OC)OCCN32)[C@H](C)O1 | 0.2 nM (active)
7 | COc1cccc2c1C(=O)c1c(O)c3c(c(O)c1C2=O)C[C@@](O)(C(=O)CO)C[C@@H]3O[C@H]1C[C@H](N)[C@H](O)[C@H](C)O1 | 1190 nM (active)
8 | CCN[C@H]1CO[C@@H](O[C@H]2[C@H](O[C@H]3C#C/C=C\C#C[C@]4(O)CC(=O)C(NC(=O)OC)=C3/C4=C\CSSSC)O[C@H](C)[C@@H](NO[C@H]3C[C@H](O)[C@H](SC(=O)c4c(C)c(I)c(O[C@@H]5O[C@@H](C)[C@H](O)[C@@H](OC)[C@H]5O)c(OC)c4OC)[C@@H](C)O3)[C@@H]2O)C[C@@H]1OC | 4.2 nM (active)
